Screening data as filed in PubChem BioAssay.
This excerpt belongs to a sample that is enriched for hits.
ST2 IL33 inh: blocks human ST2 binding to IL-33; Q01638; 78,000 tested, 2.3% active; inhibition, % for hits at 17 µM; AlphaLISA ST2-Fc/biotin-IL-33 interaction, 1 h; in the data active means inhibition above about 30%
Target sequence (Q01638 whole entry, looked up): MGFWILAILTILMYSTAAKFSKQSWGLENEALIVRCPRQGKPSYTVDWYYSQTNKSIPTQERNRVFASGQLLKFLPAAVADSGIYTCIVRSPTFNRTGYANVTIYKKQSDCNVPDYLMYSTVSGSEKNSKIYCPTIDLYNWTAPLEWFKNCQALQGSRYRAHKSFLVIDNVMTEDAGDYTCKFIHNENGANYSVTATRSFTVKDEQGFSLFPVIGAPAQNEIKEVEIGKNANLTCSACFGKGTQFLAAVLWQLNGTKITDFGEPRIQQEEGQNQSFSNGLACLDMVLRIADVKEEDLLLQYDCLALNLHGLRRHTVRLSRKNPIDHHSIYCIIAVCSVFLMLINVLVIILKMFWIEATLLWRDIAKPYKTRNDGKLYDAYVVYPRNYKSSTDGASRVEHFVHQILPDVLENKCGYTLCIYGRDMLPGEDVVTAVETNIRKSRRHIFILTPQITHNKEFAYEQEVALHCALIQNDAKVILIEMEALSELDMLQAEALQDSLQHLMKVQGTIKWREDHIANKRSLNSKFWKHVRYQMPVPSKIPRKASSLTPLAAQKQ
Hits are given with their value; . = inactive.

SMILES | ST2 IL33 inh
O=C1CSC(c2cccc(Cl)c2Cl)N1c1ccccn1 (configuration not stated) | .
CCOC(=O)C1(Cc2ccccc2Cl)CCN(Cc2cccc3c2OCO3)CC1 | .
Fc1cnc(NCCc2cccs2)nc1N1CCOCC1 | .
CCC1CCCCN1CCCNC(=O)c1cc2cc3ccc(Cl)cc3nc2o1 (configuration not stated) | .
CC1=NN(c2ccc(Cl)c(Cl)c2)C(=O)/C1=C/c1cc([N+](=O)[O-])ccc1O | .
CN(C(=O)Cn1c(=O)n(-c2ccc(F)cc2F)c(=O)c2sccc21)c1ccccc1 | 47.0%
COc1ccc(C2C(C#N)=C(N)OC3=C2C(=O)CC(c2ccccc2)C3)cc1 (configuration not stated) | .
O=C(COC(=O)c1ccc(Cl)cc1)c1ccc(Br)cc1 | .
CN(C)c1ccc(C(=O)N[C@H]2C[C@@H](c3nc(-c4ccccn4)no3)N(C)C2)cc1 | .
Cc1cc(S(=O)(=O)N2CCN(S(=O)(=O)c3ccc(Cl)c(C)c3)CC2)ccc1Cl | .
CCNC(=O)N1CCC[C@@H](O)[C@H](NC(=O)c2ccc(OCCOC)cc2)C1 | .
COc1ccc(/C=C/c2nc3ccccc3c(=O)n2Cc2ccccc2)cc1 | .
Oc1ccc(Cl)cc1C1=Nc2ncnn2C(c2ccccc2)C1 (configuration not stated) | .
COc1cc(C=C2C(=O)OC(C)(C)OC2=O)cc(Cl)c1O | .
COc1cc(NC(=O)NCCc2nc3cccnc3n2C2CCCCC2)cc(OC)c1OC | .
Cc1cc(=O)oc(C)c1C(=O)NC1CCCCC1 | .
O=C(NC(Cc1c[nH]c2ccccc12)C(=O)O)c1ccccc1 (configuration not stated) | .
O=S(=O)(c1ccc([C@@H]2Nc3ccc(Br)cc3[C@@H]3C=CC[C@@H]32)cc1)N1CCOCC1 | .
Cn1c2nc3ccc(Br)cc3c-2nc2ccccc21 | 37.0%
O=C1NCCN1c1ccc(CN2CCCC(OCc3ccccn3)C2)cc1 (configuration not stated) | .
O=C1CC(c2ccccc2)CC2=C1C(c1cc3c(cc1[N+](=O)[O-])OCO3)Nc1ccccc1N2 (configuration not stated) | 44%
CCn1ncnc1C(C)NCC(=O)NCc1ccccc1F (configuration not stated) | .
CC1SC2(CCCCC2)N(c2ccc(Cl)cc2)C1=O (configuration not stated) | .
CC(=O)Nc1ccc2cccccc1-2 | 56.0%
CN(C)c1ccc(C2C3=C(CCCC3=O)Nc3ccccc3N2C(=O)c2ccccc2)cc1 (configuration not stated) | .
SMILES | ST2 IL33 inh
O=C(N1CC[C@H](CO)[C@@H](O)C1)C1(S(=O)(=O)c2ccccc2)CC1 | .
O=C(c1ccc2c(c1)C1C=CCC1C(c1ccc([N+](=O)[O-])cc1)N2)N1CCCCCC1 (configuration not stated) | 40%
O=[N+]([O-])c1cc(C(F)(F)F)ccc1N1CCN(CCOc2nonc2-c2ccccc2)CC1 | 45.0%
O=[N+]([O-])c1cc(C=Nc2ccccc2I)ccc1Br | 35%
CC1CCCC(NS(=O)(=O)c2cccc3cccnc23)C1C (configuration not stated) | .
CCN(CC)c1ccc(C(=O)O)cc1[N+](=O)[O-] | .
COc1ccc(S(=O)(=O)N2CCC3(CCNCC3)C2)cc1F | .
COc1ccccc1/C=C/C1=NC(=C\c2ccc(C(C)C)cc2)/C(=O)O1 | 45%
CC1(C2CCC(=O)O2)CC(=O)c2c(O)cc(CO)cc2O1 (configuration not stated) | 30.0%
Cc1ccc(S(=O)(=O)Cc2noc([C@@H]3C[C@@H](O)CN3Cc3c[nH]c4ccccc34)n2)cc1 | .
COc1ccc(CN2CCN(Cc3ccc4c(c3)OCO4)CC2)c(OC)c1OC | .
Cc1ccc(-c2nnc(-c3nc(NC(C)(C)C)c4ccccc4n3)o2)cc1 | .
O=S(=O)(c1cccc2nsnc12)N1CCC(n2c(Cc3ccccc3)nc3cccnc32)CC1 | 97%
CN(CC1COCCO1)c1nc(-c2cccnc2)nc2c1cnn2C (configuration not stated) | 34%
Cc1cccc(/C=C2\N=C(c3ccccc3[N+](=O)[O-])OC2=O)c1 | .
Cc1c(Cc2ccccc2)c(NCCCO)n2c(nc3ccccc32)c1C#N | .
Cc1ccc(N=Cc2ccc(Br)c([N+](=O)[O-])c2)c(O)c1 | .
CC(C)(C)c1ccnc(N[C@H]2CO[C@H]3[C@@H]2OC[C@@H]3NS(=O)(=O)c2ccc3ccccc3c2)n1 | .
COc1cccc(NS(=O)(=O)c2ccc3c(c2)CCN3C(=O)C2CCC2)c1 | .
CCOc1ccc(C2=C/C(=C\c3cccs3)C(=O)O2)cc1 | 31.0%
O=C(Cc1c(C(=O)O)[nH]c2ccc(Cl)cc12)NC1CCCCCC1 | .
O=C(O)CCCNC(=O)c1cn(-c2ccccc2F)c(=O)c2ccccc12 | .
Cc1n(-c2ccccc2)nn[n+]1C | .
CCC(CC)n1ncc(C)c1NC(=O)c1cc(C)nc(C)n1 | .
COCCNc1nc2c(c(=O)n(C)c(=O)n2C)n1Cc1ccc(F)cc1 | .
O=[N+]([O-])c1cc(Cl)c2cccnc2c1O | .
CCCCn1ncc(C)c1NC(=O)c1ccsc1 | 31.0%
CN(CCc1noc(C2CC2)n1)C(=O)c1cccc2ccnn12 | .
CCCNS(=O)(=O)c1ccc(OC)c(OC)c1 | .
